Assay outcomes (PubChem BioAssay)
Shown are actives, neighbours in structure and some others; about 12% of the full set was active somewhere.
RORg inh: qHTS for inhibitors of ROR gamma transcriptional activity; Nuclear receptor ROR-gamma (Mus musculus), P51450; Drosophila S2 Gal4-RORgamma UAS-luciferase reporter, 20 h; Potency, µM (top dose mostly 53.6 µM), for the others: at the highest dose activity change, negative = inhibition, usual class: inhibitors; actives 5.4% (n = 310,000); note: nearly all actives have a fitted effect of over 60% in size
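Stable Schneider cell line, Gal4 DNA-binding domain fused to ROR gamma, UAS-luciferase. Cmpd 1 hr RT → CuSO4 700 uM final → 20 hr RT → luciferase reagent 10 min → luminescence.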
Sfp PPTase inh: qHTS Assay for Inhibitors of Bacillus subtilis Sfp phosphopantetheinyl transferase (PPTase) | 4'-phosphopantetheinyl transferase ffp (Bacillus subtilis), Q9F4F7 | Biochemical Sfp PPTase activity, qHTS | Potency, µM, inactives show largest response in the series, negative = inhibition, actives largely listed as inhibitors | actives 3.5% (n = 310,000) | AID 1490, 2009;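 note: the enzyme is Sfp with the accession as filed and its product quenches rhodamine fluorescence; 0% = enzyme reaction without inhibitor and -100% = no enzyme wells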
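Fluorescence-quenching assay: 15 nM Sfp-PPTase preincubated 15 min at room temperature with compound, then 5 uM rhodamine-CoA and 12.5 uM BHQ-2-labelled YbbR peptide added. Fluorescence (ex 525/em 598 nm) read at start and after 30 min; difference gives rate.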
PLK1 PBD block: qHTS for Inhibitors of PLK1-PDB (polo-like kinase 1 - polo-box domain): Primary Screen | Serine/threonine-protein kinase PLK1 (Homo sapiens), P53350 | Plk1 PBD binding of FITC phosphopeptide, fluorescence polarization | Potency, µM, for inactives: max response, negative = inhibition, usual class: inhibitors | actives 2.8% (n = 360,000); note: series mostly up to about 57 µM; nearly all actives have a fitted effect of over 65% in size
VP16 counter: VP16 counterscreen qHTS for inhibitors of ROR gamma transcriptional activity; actives 3.5% (n = 310,000); Potency, µM (doses to about 53.6 µM), for the others: at the top dose activity, negative = inhibition, actives largely listed as inhibitors; Drosophila S2 Gal4-VP16 UAS-luciferase, luminescence, 20 h;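 note: Gal4-VP16 expression switched on by copper sulfate through the metallothionein promoter; nearly all actives have a fitted effect of over 50% in size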
ALDH1A1 inh: qHTS Assay for Inhibitors of Aldehyde Dehydrogenase 1 (ALDH1A1). Aldehyde dehydrogenase 1A1 (Homo sapiens), P00352. Purified ALDH1A1, NADH fluorescence, propionaldehyde substrate. Potency, µM (highest dose often 75.3 µM), for the others: at the top dose activity, negative = inhibition, actives largely listed as inhibitors. actives 7.3% (n = 220,000). AID 1030, 2008; active = well fitted inhibition curve with a large enough effect, not every such curve was filed as active; inconclusive = small, poorly fitted or top-dose-only effect, or another doubt; inactive = no such curve, though single readings can be large or run the other way;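 note: plate controls were no enzyme wells and a reference inhibitor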
Target sequence (P00352 whole entry, looked up): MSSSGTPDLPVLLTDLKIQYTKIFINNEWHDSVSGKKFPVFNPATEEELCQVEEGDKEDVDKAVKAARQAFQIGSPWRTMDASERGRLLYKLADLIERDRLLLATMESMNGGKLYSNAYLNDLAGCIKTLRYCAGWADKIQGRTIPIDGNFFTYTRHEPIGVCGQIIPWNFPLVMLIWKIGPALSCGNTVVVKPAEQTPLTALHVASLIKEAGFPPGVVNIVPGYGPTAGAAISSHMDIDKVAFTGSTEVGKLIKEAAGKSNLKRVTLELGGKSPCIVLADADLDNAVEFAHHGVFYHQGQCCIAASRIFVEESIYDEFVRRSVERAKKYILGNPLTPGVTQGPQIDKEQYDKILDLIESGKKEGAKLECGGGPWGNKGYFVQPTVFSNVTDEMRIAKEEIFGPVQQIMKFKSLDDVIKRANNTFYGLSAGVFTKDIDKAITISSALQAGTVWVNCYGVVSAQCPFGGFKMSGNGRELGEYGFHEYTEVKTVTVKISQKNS
* marks the source's active call; other numbers are inactive results; ? = inconclusive; nt = no result given; ! = not confirmed by another sample; [ ] = dose if it differs, or a comment. Unless noted, calls come from the whole dose curve; as a rule, active = well fitted curve in the direction sought with a large enough effect; inconclusive = small, poorly fitted or top-dose-only effect, or another doubt; inactive = no such curve, though single readings can be large; an effect the other way counts as inactive or inconclusive. Unless noted, % is set by controls: 0 for no effect and ±100 for the full control effect; potency is the fitted concentration of half-maximal effect.

SMILES | RORg inh | Sfp PPTase inh | PLK1 PBD block | VP16 counter | ALDH1A1 inh
Cc1cccc(N2C(=O)CSC23CCCCC3)c1 | 2% | 12% | -4% | -1% | 2%
CC1CC(C)(C)Nc2ccc(N=O)cc21 (stereo not drawn) | 13% | 22% | -8% | 3% | 10µM*
Nc1c(C(=O)O)sc2nc(-c3ccccc3)cc(-c3ccc(F)cc3)c12 | -2% | -3% | ? | -3% | nt
Cc1ccccc1C(=O)Nc1scc(-c2ccc(Br)cc2)c1C(=O)O | nt | nt | 21µM* | nt | nt
O=C(C1=C(Nc2ccccc2)c2ccccc2S(=O)(=O)N1)c1ccccc1 | -7% | 89µM* | -6% | 27% | ?
O=[N+]([O-])c1ccc(C[n+]2cccc3ccc4cccnc4c32)cc1 | -44% | 14µM* | 9.5µM* | ? | ?
Cc1cccc(C(=O)O/N=C(\N)c2cccc([N+](=O)[O-])c2)c1 | ? | 16% | -16% | ? | -10%
CCOc1ccc(-c2cc(CCCC(=O)Nc3cc(OC)ccc3OC)no2)cc1 | ? | 8% | 1% | ? | 8%
CCOc1cc(/C=N/Nc2cccc(C(=O)O)c2)ccc1OC(=O)c1ccccc1 | -14% | 1% | 30µM* | 20%[10 µM] | 40µM*
Cc1ccc(C2=N/C(=C\N3CCCCC3)C(=O)O2)cc1 | -44% | 50µM* | -2% | -26% | ?
COc1ccc(-n2c(=O)c(C)nc3cnc(Nc4ccccc4)nc32)cc1 | 44% | 17% | nt | -6% | -4%
O=c1c(C(c2ccc(Br)cc2)c2c(O)nc3n(c2=O)CCS3)c(O)nc2n1CCS2 | -1% | 17% | 15µM* | 2% | nt
O=C(Cc1ccc(F)cc1)Nc1ccc(S(=O)(=O)N2CCCCC2)cc1 | 30% | 6% | -6% | 2% | ?
O=C(O)CCc1ccc(-c2ccccc2)n1Cc1ccco1 | 29% | 35µM* | -22% | -5% | ?
Clc1cccc(-c2ccc(C=Nc3ccc(N4CCOCC4)cc3)o2)c1Cl | -11% | ? | -7% | -12% | 10µM*
COc1ccc(N2C(=O)Cc3ccccc3C2=O)cc1 | 1% | 7% | -3% | 7% | nt
Cc1c(C(=O)Nc2nc(-c3ccccn3)cs2)oc2ccccc12 | nt | nt | 12µM* | nt | nt
Cc1ccc(C)n1-c1ccc(C#N)cn1 | 32% | -2% | -11% | -14% | ?
COc1ccc(/C=N/NC(=O)c2ccn[nH]2)cc1Cn1cc([N+](=O)[O-])cn1 | 22% | 14% | -2% | 4% | nt
Nc1c(C(=O)OCC2CCCO2)c2nc3ccccc3nc2n1C1CCCC1 (stereo not drawn) | 1% | -13% | -2% | -4% | ?
O=c1c2c(nc3cc(-c4cccc(F)c4)[nH]n13)CCC2 | 6% | 9% | 24µM* | -10% | ?
CCOC(=O)C1=CCN(S(=O)(=O)c2ccccc2F)C1c1ccc(Cl)c(Cl)c1 (stereo not drawn) | nt | nt | 5% | nt | nt
O=C1NC2C3CC(c4ccccc43)C12 (stereo not drawn) | nt | nt | -4% | nt | nt
O=C(CSc1nncs1)N1c2ccccc2Sc2ccccc21 | 0%[10 µM] | -2% | -8% | 9% | 10µM*
COc1cccc(Nc2nc(-c3sc(NC(=O)CC(C)C)nc3C)cs2)c1 | ? | 14% | -17% | 18µM* | ?
SMILES | RORg inh | Sfp PPTase inh | PLK1 PBD block | VP16 counter | ALDH1A1 inh
Cc1ccc(NC(=O)CN(C)Cc2cc(=O)n3ccsc3n2)cc1 | -1% | 12% | -16% | 4% | nt
COc1ccc(/C=C(/C(=O)c2cccs2)N2C=CC=CC2=C(C#N)C#N)cc1 | 2.2µM* | 3.5µM* | 6µM* | 2.8µM* | ?
COc1cccc(CNS(=O)(=O)c2ccc(S(=O)(=O)N3CCCC3)cc2)c1 | 22% | 10µM* | -7% | ? | ?
Nc1cc(=O)[nH]c(SCC(=O)Nc2ccc(S(=O)(=O)N3CCCCC3)cc2)n1 | -1% | 8% | -13% | 0% | 19µM*
C=CCOc1c(Br)cc(CNn2c(C)n[nH]c2=S)cc1OC | ? | -14% | -6% | ? | nt
CCN(CC)CCCN(Cc1cc2cc3c(cc2[nH]c1=O)OCO3)C(=S)Nc1ccc(OC)cc1 | 11% | 7% | -13% | -2% | -8%
CCCOc1cc(C)nc(-c2ccccc2O)n1 | 15% | -4% | 1% | -1% | 10µM*
CC(=O)NC(c1ccccc1)c1nc(-c2ccc(F)c(Cl)c2)cs1 (stereo not drawn) | nt | nt | -5% | nt | nt
COc1ccccc1CNC(=S)NCc1ccc(Cl)cc1 | 4µM* | 15% | 1% | 7.1µM* | nt
Cc1c(-c2csc(N)n2)cnn1C | 27% | -1% | ? | 23% | -15%
COC(=O)C1(C(=O)OC)C[C@@H]2CON=C2[C@H]1c1ccccc1 | -4% | -10% | nt | 2% | 11%
CCN(CC)C(=O)CSc1nc2c(sc(=S)n2-c2ccccc2)c(=O)[nH]1 | -2% | -3% | 0% | -10% | ?
CCOC(=O)COn1c(-n2nc(C)cc2C)nc2ccccc2c1=O | 18µM* | 4% | -11% | 14µM* | nt
NC(=O)c1snnc1-c1ccccc1 | -1% | 2% | -1% | -6% | 6%
CC(=O)Nc1cccc(C(=O)OCC(=O)NC(C)c2ccc(F)cc2)c1 (stereo not drawn) | 17% | 16% | -4% | 3% | 9%
C=CCCCCCCCCC(=O)OC | -1%[10 µM] | 22% | nt | 4% | nt
Cc1nc2sc(C(c3ccco3)N3CCN(c4ccccc4)CC3)c(O)n2n1 (stereo not drawn) | -5% | ? | 4% | 17% | ?
N#CC1(C#N)CC(C=O)=C(N)C1(C#N)CC(=O)C12CC3CC(CC(C3)C1)C2 (stereo not drawn) | -37% | 22% | ? | ? | 18µM*
CC(C)(C)c1cc(NCc2ccccn2)n2ncc(-c3ccc(Cl)cc3)c2n1 | 0.56µM* | 12% | -2% | ? | nt
Cc1ccc(NC(=O)n2ncc3c(C)cccc32)c(C)c1 | -36% | 10% | -8% | ? | nt
Cc1c(N2C(=O)CSC2=S)c(=O)n(-c2ccccc2)n1C | 13µM* | -18% | 0% | 1% | -4%
COc1ccc([C@H]2C[C@H](n3cc(-c4ccc(F)cc4)nn3)[C@@H](O)CN2C(=O)C2CCCCC2)cc1 | nt | nt | 1% | nt | nt
COCCNC(=O)c1sc2ncn(CC(=O)N3CCCCC3)c(=O)c2c1C | -3%[0.365 µM] | 2% | 3.4µM* | nt | 4%
